High-throughput results as filed in PubChem.
C8 TRAIL sens – sensitizes caspase-8 expressing cells to TRAIL | NB7+C8 cells + TRAIL, ATPlite viability luminescence | inhibition (viability loss, TRAIL sensitization), % at 10 µM | actives 1% (n = 360,000);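 active = compounds causing at least 50% loss of cell viability in the single-dose screen, relative to plate controls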
HSP90 inh – inhibitors of HSP90 luciferase refolding in rabbit reticulocyte lysate | inhibition, % at 5.6 µM | AID 1789 | actives 0.91% (n = 290,000) | luciferase refolding luminescence, 3 h;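 active = inhibition above the screen-wide mean plus 3 SD, computed separately per campaign, cut at about 16% in these data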;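 also: 0% = DMSO wells and 100% = 60 µM geldanamycin wells; inhibitors lower the luminescence because luciferase stays unfolded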
TROY signal inh – inhibitors of TROY-dependent NF-kB signaling | inhibition, % at 10 µM | AID 1347056 | actives 0.98% (n = 360,000) | Q293 LMP1-TROYcd NF-kB luciferase reporter, 4 h;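 active = compounds whose plate-normalised and pattern-corrected inhibition of the luciferase reporter signal at the single screening dose is 50% or more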
PPC-1+TRAIL kill – compounds killing PPC-1 cancer cells with TRAIL present (potentiator screen, no TRAIL-free arm) | PPC-1 cells + TRAIL, ATPLite viability luminescence | AID 1443 | actives 0.41% (n = 220,000) | cell killing (% activity), % at 4 µM or 5 µM;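 active = cell killing above 50% in the first pass at 4 µM, then a duplicate retest at 5 µM averaging 50% or more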;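 also: plate controls were cells with TRAIL plus DMSO for no effect and medium-only wells lacking cells for full effect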
TWEAK-Fn14 inh – TWEAK-Fn14 signaling inhibition; TWEAK-stimulated Fn14 reporter cells, luciferase luminescence, 8 h; inhibition, % at 10 µM; actives 2% (n = 360,000); AID 1159606; in the data active = inhibition above about 50%
Platelet DG rel – platelet dense granule release activity; human platelet-rich plasma, SFLLRN dense granule ATP release, luminescence; inhibition, %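 (compounds screened at 7.5 µM in platelet-rich plasma)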; actives 0.22% (n = 300,000);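 active = mean replicate score, as percent of positive control, at or above 50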
Numbers without * were called inactive; nt = not tested or not shown. Compounds with a hit are over-represented: about 3.5% of the library has one in this group of screens.

SMILES | C8 TRAIL sens | HSP90 inh | TROY signal inh | PPC-1+TRAIL kill | TWEAK-Fn14 inh | Platelet DG rel
COc1ccccc1NC(=O)C(C)Sc1nc(-c2ccccc2)cn1N (stereo not given) | -14 | nt | 24 | nt | 16 | nt
O=C(NNC(=O)c1ccccc1F)c1cccc(S(=O)(=O)N2CCc3ccccc32)c1 | 7 | nt | 24 | nt | 11 | nt
O=C(c1ccc(-c2nnc(-c3ccccc3)o2)cc1)N1CCCCCC1 | 10 | -1 | 30 | 4 | 57* | nt
O=C(Nc1cc(Oc2ccc(Cl)cc2)cc([N+](=O)[O-])c1)c1ccco1 | 8 | -1 | 57* | -6 | 57* | -7
Cc1ccc2nc(-c3ccc(NC(=O)COC(=O)c4ccco4)cc3)sc2c1 | 71* | -3 | 7 | 55* | 52* | 5
CCOC(=O)N1CCN(c2ccc(S(=O)(=O)N(Cc3ccccc3)Cc3ccccc3)cn2)CC1 | 22 | 0 | 62* | 12 | 42 | 11
CC(=O)c1cccc(NC(=O)c2cc(-c3cccs3)on2)c1 | 0 | 1 | -51 | nt | -18 | 1
CC(=O)NC12CC3CC(C1)CC(C(=O)OCC(=O)c1ccc4c(c1)OCCO4)(C3)C2 | 5 | 4 | 54* | 31 | 58* | 3
Cc1ccc(C2Nc3ccccc3NC3=C2C(=O)OC(C)C3)cc1 (stereo not given) | 0 | 2 | 64* | 17 | 30 | -12
Nc1nc(CSC(=S)N2CCOCC2)nc(Nc2ccccc2)n1 | 22 | -6 | -71 | 16 | -1 | -2
CCOC(=O)CNC(=O)c1sc(NC(=O)c2ccccc2)nc1C | -2 | 13 | -15 | 22 | 8 | -15
CCOc1ccccc1N1CCN(C(=O)c2ccc(Cl)c(S(=O)(=O)N3CCCCC3)c2)CC1 | 7 | nt | 53* | nt | 42 | nt
O=C(O)c1ccc(N/N=C/c2ccc(-c3cc(Cl)ccc3Cl)o2)cc1 | -12 | 15 | 39 | 16 | 17 | -2
COc1ccc(-c2cc(C(F)(F)F)nc(S(=O)(=O)CCC(=O)N3CCOCC3)n2)cc1 | -4 | 2 | 49 | -2 | 75* | 134*
O=S(=O)(c1cnc(Cl)c(Cl)c1)N1CCc2ccccc21 | 12 | 15 | 10 | 80* | 22 | 1
O=C1c2cccc3c([N+](=O)[O-])ccc(c23)C(=O)N1c1ccccn1 | 51* | 0 | 30 | 4 | -111 | 0
COc1ccc(N=[N+]([O-])c2ccc(OC)cc2)cc1 | 67* | nt | -6 | nt | 62* | nt
Clc1ccc(CNc2ncnc3[nH]ncc23)c(Cl)c1 | -6 | nt | 25 | nt | 21 | nt
COc1ccc(C2NN=C(c3c[nH]c4ccccc34)C2O)cc1 (stereo not given) | 3 | 3 | -32 | nt | -13 | -1
Cc1ccc(Nc2nc(N)nc(CSc3nc4ccccc4s3)n2)cc1 | 1 | 2 | 44 | 10 | 83* | 3
Cc1cc(C(=O)N/N=C/c2ccc3c(c2)OCO3)c(C)n1-c1ccc(F)cc1 | -5 | 5 | 50* | 7 | 3 | 4
COc1ccc(CNC(=O)/C=C/[C@H]2O[C@@H](n3cc(C)c(=O)[nH]c3=O)C[C@@H]2O)cc1 | 1 | nt | 10 | nt | -6 | nt
CCC1(C)Cc2ccccc2-c2nc(SCC(N)=O)[nH]c(=O)c21 (stereo not given) | 5 | 2 | 53* | nt | 12 | -2
O=C(Nc1nc2ccccc2s1)c1cnccn1 | 34 | 6 | 12 | 37 | 56* | 8
O=C(Nc1ccncc1)c1c(Cl)cccc1Cl | -8 | 4 | 30 | nt | 55* | 5
SMILES | C8 TRAIL sens | HSP90 inh | TROY signal inh | PPC-1+TRAIL kill | TWEAK-Fn14 inh | Platelet DG rel
CCOC(=O)c1c2c(n(-c3ccc(OC)cc3)c1C)C(=O)C(=O)c1ccccc1-2 | 95* | nt | 61* | nt | 107* | nt
NNC(=O)CN1CCN(c2ncc(C(F)(F)F)cc2Cl)CC1 | 2 | -2 | 20 | -3 | 3 | -4
COc1ccc(OC)c(/C=N/n2c(C)nc3ccccc3c2=O)c1 | 3 | nt | -30 | nt | -14 | -4
Cc1nnc(NC(=O)C2CC(=O)N(c3ccccc3)C2)s1 (stereo not given) | -2 | -2 | 2 | nt | 6 | -8
CC(=O)N1c2ccc(S(=O)(=O)N3CCC(C(=O)Nc4cccc(F)c4)CC3)cc2CC1C (stereo not given) | -1 | -2 | 3 | nt | 0 | 7
COc1cccc(-c2cc(C(=O)Nn3cnnc3)c3ccccc3n2)c1 | 52* | 5 | -20 | 19 | 9 | -1
O=C(O)c1cc(N/N=C/c2cccc3ccccc23)ccc1Cl | -17 | 11 | -19 | nt | 101* | -3
CCS(=O)(=O)N1CCC(NC(=O)C(Cc2cccc(OC)c2OC)NC(C)=O)CC1 (stereo not given) | 1 | 2 | 2 | nt | 85* | -2
COC(=O)Cc1ccc(NC(=O)c2ccc(C(C)(C)C)cc2)cc1 | 74* | 13 | 19 | 40 | 45 | -3
CN1CC[C@@H]2C(=O)N3CCc4ccc(Br)cc4[C@@H]3C[C@@H]21 | 5 | nt | -2 | nt | 9 | nt
O=C(CSc1nc2ccccc2[nH]1)N/N=C/c1ccco1 | -16 | -5 | -11 | nt | 6 | 14
C=C1C(=O)[C@@]23[C@H](O)C[C@@H]4C(C)(C)CC[C@H](O)[C@@]4(C)[C@@H]2CC[C@@H]1[C@H]3O | 16 | -1 | 28 | 3 | 95* | -17
COc1cccc(C(=O)O/N=C(\N)c2ccncc2)c1OC | 5 | -3 | -72 | 12 | -25 | -3
Cc1ccc(S(=O)(=O)Nc2ccccc2C(=O)Nc2nc(-c3ccc(F)cc3)cs2)cc1 | 53* | -6 | 75* | 25 | 93* | -11
O=C(CN1CCCC1)Nc1ccc(-c2nc3cc(NC(=O)CN4CCCC4)ccc3o2)cc1 | 21 | 2 | 53* | 40 | -17 | 8
COc1ccccc1OC(C)C(=O)Nc1ccccc1C(=O)NCc1cccnc1 (stereo not given) | -6 | -1 | -10 | nt | 0 | -6
CCCCN1C(=O)C2(OCCCO2)c2cccc(C)c21 | 2 | 2 | 2 | nt | 100* | 10
CC(=C\c1ccccc1)/C=C1/SC(=S)N(CCCC(=O)O)C1=O | 6 | 1 | 60* | nt | 20 | -1
CC(NC1=CC(=O)c2cccnc2C1=O)C(O)c1ccccc1 (stereo not given) | 83* | nt | 7 | nt | 16 | nt
N/C(=N\N=C\c1cccc([N+](=O)[O-])c1)c1nonc1N | -19 | 4 | -32 | 8 | -25 | -4
COc1ccc(OCC(=O)c2c[nH]c3ccccc23)cc1 | 28 | -2 | -29 | 43 | -13 | -11
O=C(OCc1ccccc1)c1cnc(Cl)c(Cl)c1 | -1 | 1 | 16 | nt | -14 | 1
O=C(Nc1ccc(-c2nc3cccnc3s2)cc1)c1ccco1 | -7 | 2 | -20 | 41 | 58* | 11
Cc1cc(Cl)n2c(nc3cc(F)c(F)cc32)c1C#N | 74* | 5 | 36 | 26 | 69* | -1
